An excerpt weighted towards active compounds, which were near 1.8% of everything screened.
APOBEC3A inh: human APOBEC3A DNA deaminase inhibition | P31941 | recombinant A3A, FAM/TAMRA ssDNA deamination fluorescence | inhibition, % at 20 µM | 330,000 tested, 0.41% active;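 active = at least 40% inhibition at 20 µM here, with at most 30% in a related deaminase screen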;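 note: plate controls were A3A with DMSO for no effect and wells lacking A3A enzyme for full effect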
VLA-4 inh: inhibition in a human VLA-4 binding assay. inhibition, % (about 7 µM as worked out from the volumes in the protocol). VLA-4 expressing cells, ligand binding flow cytometry. 330,000 tested, 0.2% active; in the data active = inhibition above about 50%
Target sequence (P13612 whole entry, looked up): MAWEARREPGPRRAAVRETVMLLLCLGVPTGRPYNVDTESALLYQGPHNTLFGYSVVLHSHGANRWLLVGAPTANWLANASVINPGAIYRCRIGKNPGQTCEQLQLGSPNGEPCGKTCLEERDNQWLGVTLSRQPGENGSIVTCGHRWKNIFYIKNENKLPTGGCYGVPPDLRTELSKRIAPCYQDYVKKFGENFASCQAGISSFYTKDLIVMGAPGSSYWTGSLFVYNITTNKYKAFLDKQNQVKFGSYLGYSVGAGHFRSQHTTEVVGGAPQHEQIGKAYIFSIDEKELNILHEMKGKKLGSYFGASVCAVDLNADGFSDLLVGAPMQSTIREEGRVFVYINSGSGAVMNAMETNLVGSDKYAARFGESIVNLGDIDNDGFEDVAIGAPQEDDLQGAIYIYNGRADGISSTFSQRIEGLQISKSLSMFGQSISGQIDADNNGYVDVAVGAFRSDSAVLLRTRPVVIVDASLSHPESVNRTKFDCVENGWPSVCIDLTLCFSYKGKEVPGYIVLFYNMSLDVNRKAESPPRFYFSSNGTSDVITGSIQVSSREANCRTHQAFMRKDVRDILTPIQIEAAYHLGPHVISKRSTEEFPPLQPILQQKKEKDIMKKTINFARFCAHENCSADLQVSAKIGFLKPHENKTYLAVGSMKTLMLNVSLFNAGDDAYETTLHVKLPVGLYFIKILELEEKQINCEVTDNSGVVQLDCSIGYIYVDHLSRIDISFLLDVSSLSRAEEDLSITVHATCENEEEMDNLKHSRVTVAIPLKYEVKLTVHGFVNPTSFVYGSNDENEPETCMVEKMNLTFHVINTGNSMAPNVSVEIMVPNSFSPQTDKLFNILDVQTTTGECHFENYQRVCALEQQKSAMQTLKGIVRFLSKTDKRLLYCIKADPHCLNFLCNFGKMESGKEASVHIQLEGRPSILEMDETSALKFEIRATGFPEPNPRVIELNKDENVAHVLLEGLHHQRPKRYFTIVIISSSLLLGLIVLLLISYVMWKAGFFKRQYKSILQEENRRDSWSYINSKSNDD
CendR NRP1 mod: modulators of CendR peptide binding to human neuropilin-1; O14786; FAM-RPARPAR peptide binding to NRP-1, fluorescence polarization; inhibition, % at 25 µM; 360,000 tested, 0.85% active;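 active = inhibition or corrected inhibition above about 18%, plus a signal ratio from 0.5 to 1.5, limit read from the data, passing the limit was not always enough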
A3G deaminase: APOBEC3G (human) deaminase inhibition. Q9HC16. recombinant A3G, ssDNA deamination FAM/TAMRA fluorescence. inhibition, % at 20 µM. 330,000 tested, 0.28% active. AID 493012;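 active = inhibition of at least 40% at 20 µM, with no more than 30% in the related APOBEC3A deaminase screen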;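 note: plate controls were DMSO wells with A3G for no effect and wells lacking A3G enzyme for full effect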
MIN6 prolif: MIN6 beta-cell proliferation induction | MIN6 cells proliferation, ATPlite luminescence, 48 h; cells starved in 0.2% serum; 100% = growth in 10% serum | proliferation, % at 10 µM | 330,000 tested, 0.29% active;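 active = compounds whose signal lies at least 3.5 SD above the mean of all wells on their plate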;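 note: 0% = DMSO-treated cells in low-serum medium and 100% = 10% serum control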
Active calls of the source: *; . = not tested or not shown; ! = repeats disagree.

SMILES	APOBEC3A inh	VLA-4 inh	CendR NRP1 mod	A3G deaminase	MIN6 prolif
CCCS(=O)(=O)c1nc(S(=O)(=O)c2ccc(C)cc2)c(N2CCCC2)s1	-0.3	5.8	19.1*	5.3	-0.6
Cc1occc1C(=O)Nc1cccc(Cl)c1Cl	-0.8	6.8	29.1*	-7.6	4.8
CCN(CC)S(=O)(=O)c1ccc(N2CCOCC2)c(NC(=O)c2cccc3ccccc23)c1	3.4	13.9	-3.3	-2.5	-2.0
COc1cc2c(C#N)c(N3CCN(C)CC3)nc(N)c2c(N)n1	1.9	4.9	-10.0	1.5	-0.9
O=C(COc1ccc2c3c(c(=O)oc2c1)CCCC3)NCCN1CCOCC1	-4.0	4.2	24.5*	-2.2	-2.1
COC(=O)C1CC2(C(=O)OC)CC(C(=O)OC)(CC(C(=O)OC)C2=O)C1=O (centres undefined)	.	.	26.5*	.	.
CC(C)(C)c1nc(SCC(=O)NCc2ccco2)c2ccccc2n1	6.7	-25.3	26.3*	1.4	6.6
C=CCN1c2ccccc2[C@]23C[C@@H](C(=O)OC)N=C2NC(C(=O)OC)=C(C(=O)OC)[C@H]13	-1.5	16.6	33.0*	-8.4	-1.9
O=C(NCC(c1ccco1)N1CCOCC1)c1ccc(F)c(F)c1 (centres undefined)	-0.7	6.0	5.0	-0.9	-1.2
N#CC1C(=O)NC(=O)CC12CCCCC2 (centres undefined)	.	.	-5.6	.	.
CCC(C)(C)n1nnnc1C(c1ccc2ncccc2c1)N1CCN(c2nc3ccccc3s2)CC1 (centres undefined)	-1.8	20.7	11.5	-0.6	-4.5
CN(NC(=O)Nc1ccc(Cl)cc1)c1c(Cl)c(Cl)nn1C	-0.7	-0.6	19.8*	-2.2	-0.6
Cc1cc(Cl)ccc1OCC(=O)NNC(=O)C1CCCO1 (centres undefined)	-1.1	-0.5	25.1*	-4.7	-1.8
CCN1CCN(Cc2ccc(NC(=O)c3ccc(C)c(NC(=O)c4nccn4C)c3)cc2C(F)(F)F)CC1	-2.0	-7.1	9.8	-11.9	-6.4
Cc1ccc(C(=O)NCC(=O)Nc2ccccc2C)o1	.	.	23.2*	.	.
COc1ccccc1CNC(=O)Cc1ccc(C)cc1	-1.2	3.1	43.1*	3.2	0.2
CCC(C(=O)OCC(=O)C1(O)CCC2C3CCC4=CC(=O)CCC4(C)C3C(O)CC21C)C(C)C (centres undefined)	.	.	-1.6	.	.
COc1cc(C2c3c(c(C)c(C)oc3=O)Oc3c(C)c(C)oc(=O)c32)ccc1OS(=O)(=O)c1ccc(C)cc1	3.2	-5.7	-3.8	-2.4	-4.0
CCn1cc([N+](=O)[O-])c(=O)c2cc(F)c(N3CCOCC3)cc21	-14.8	-8.2	1.1	-0.1	-2.1
CC1CC(C)(C)CC2(C1)NC(=O)N(CC(=O)N1CCN(S(=O)(=O)c3ccc(F)c(F)c3F)CC1)C2=O (centres undefined)	.	.	-10.8	.	.
C=C1CN(Cc2ccccc2)S(=O)(=O)c2ccccc21	-2.7	0.5	24.4*	-11.8	-4.2
CCC1=C(OC(=O)N(CC)CC)N2C(=O)OC(=NCCOC)[C@]2(Cc2ccccc2)[C@H]2C1=CC[C@H]1C(=O)N(C)C(=O)[C@H]12	-2.4	10.5	24.2*	-11.5	-2.4
CCOc1ccccc1C(=S)NC1CCCCC1	-6.8	3.3	4.4	1.2	-0.1
O=C(O)Cn1ncn(-c2ccc(OC(F)(F)F)cc2)c1=O	-3.0	17.2	26.5*	-7.2	2.0
CCC1=C(OC(=O)N(CC)CC)N2C(=O)OC(=NCC(=O)OC)[C@]2(C)[C@H]2C1=CC[C@H]1C(=O)N(CC)C(=O)[C@H]12	-4.1	6.7	35.4*	-8.5	-4.6
SMILES	APOBEC3A inh	VLA-4 inh	CendR NRP1 mod	A3G deaminase	MIN6 prolif
COc1ccc(OCC(=O)Nc2ccccc2OC)cc1	3.7	0.2	3.3	-0.7	-1.1
O=C(Nc1ccc(F)c(Cl)c1)c1ccc2c(=O)n3c(nc2c1)CCCCC3	-1.2	7.7	-10.5	-2.5	-3.7
CC(=O)c1sc(N2CCOCC2)nc1-c1ccccc1	1.7	20.4	30.5*	-2.6	3.8
Cc1ccsc1CN(C(=O)c1ccccc1)C1CCS(=O)(=O)C1 (centres undefined)	-2.7	3.6	21.8*	-1.5	-0.5
Cc1cc(C)nc(SCC(=O)OCC(=O)Nc2ccccc2)n1	-3.4	4.2	12.8	-7.2	-0.2
O=C(Cc1ccc([N+](=O)[O-])cc1)Nc1cccc(C(=O)N2CCCCC2)c1	-1.2	15.4	25.6*	-4.7	-3.7
CC(/C=N\NC(=O)c1cccnc1)c1ccccc1 (centres undefined)	-1.8	7.7	32.9*	-4.2	-0.7
C=CCNC(=O)c1onc(CSc2ccc(F)c(F)c2)c1C(=O)NCC=C	0.5	5.3	25.2*	-0.3	-3.5
